An excerpt weighted towards active compounds, which were near 10% of everything screened.
aGal spleen mod – alpha-galactosidase A (human) modulation; P06280; human spleen homogenate, 4MU-alpha-Gal fluorescence, 40 min; Potency, µM (highest dose often 80 µM), most hits filed as inhibitors; 240,000 compounds, 0.008% hits
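Human spleen homogenate (1 ug) as enzyme source, 4-methylumbelliferyl-alpha-D-galactopyranoside 1 mM final, citrate/phosphate pH 5.0 with 0.01% Tween-20. Compounds 40 min at 37C, NaOH/glycine stop; fluorescence Ex 365/Em 440, Hill-fit AC50.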
12-hLO inh – blocks human 12-lipoxygenase activity; P18054; purified 12-hLO, xylenol orange hydroperoxide absorbance; Potency, µM (series often up to 57.1 µM), hits mostly inhibitors; 150,000 compounds, 0.12% hits; AID 1452; note: nearly all actives have a fitted effect of over 55% in size
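Hydroperoxide formation by human 12-lipoxygenase from 40 uM arachidonic acid was followed colorimetrically via ferric-xylenol orange complex, using the 573/405 nm absorbance ratio. Enzyme concentration was 150 nM, with 30 min reaction at room temperature.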
ALDH1A1 block – ALDH1A1 (human) enzyme inhibition | P00352 | Purified ALDH1A1, NADH fluorescence, propionaldehyde substrate | Potency, µM (top dose mostly 75.3 µM), usual class: inhibitors | 220,000 compounds, 7.3% hits | AID 1030; active = well fitted inhibition curve with a large enough effect, not every such curve was filed as active; inconclusive = small, poorly fitted or top-dose-only effect, or another doubt; inactive = no such curve, though single readings can be large or run the other way
PNC assembly inh – perinucleolar compartment assembly inhibition | PC3M PTB-GFP, PNC prevalence imaging, 16 h; hits give low values | activity change (PNC), negative = inhibition, % at 10 µM | 140,000 compounds, 3.1% hits | AID 2417;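 active = readout at or below -70, meaning at least 70% loss of cells showing the perinucleolar compartment, a nuclear body marking cancer cells; inconclusive = readout between -30 and a set limit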
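Read-out is percentage of cells bearing a perinucleolar compartment, from automated 20x imaging of fixed, Hoechst-stained PC3M PTB-GFP cells. Cells were seeded 4 h, then exposed 16 h to compound (23 nl of library stock) in duplicate plates.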
HPGD block – HPGD (human) dehydrogenase inhibition | P15428 | 150,000 compounds, 4.3% hits | purified HPGD, NADH fluorescence kinetic, PGE2 substrate | Potency, µM, actives largely listed as inhibitors; active = well fitted inhibition curve with a large enough effect, not every such curve was filed as active; inconclusive = small, poorly fitted or top-dose-only effect, or another doubt; inactive = no such curve, though single readings can be large or run the other way
Target sequence (P15428 whole entry, looked up): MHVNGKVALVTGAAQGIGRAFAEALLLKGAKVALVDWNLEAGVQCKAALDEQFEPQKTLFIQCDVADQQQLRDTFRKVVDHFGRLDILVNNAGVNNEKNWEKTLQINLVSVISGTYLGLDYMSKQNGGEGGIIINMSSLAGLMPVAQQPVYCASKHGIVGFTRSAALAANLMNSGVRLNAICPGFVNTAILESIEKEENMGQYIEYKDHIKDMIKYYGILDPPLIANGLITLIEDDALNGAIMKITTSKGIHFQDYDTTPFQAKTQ
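NADH formation kinetics: reaction with 30 uM PGE2 and 1 mM NAD+ (final), 20 nM enzyme, Tris-HCl pH 8 with Tween 20, after 15 min compound preincubation at room temperature. Fluorescence change, last versus first of five reads.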
GLA inh pH 4.5 – alpha-galactosidase A (human) inhibition, pH 4.5; P06280; purified enzyme, 4-MU-alpha-Gal fluorescence, pH 4.5; activity change, negative = inhibition, % at 105 µM; 230,000 tested, under 10 active; AID 1467
Target sequence (P06280 whole entry, looked up): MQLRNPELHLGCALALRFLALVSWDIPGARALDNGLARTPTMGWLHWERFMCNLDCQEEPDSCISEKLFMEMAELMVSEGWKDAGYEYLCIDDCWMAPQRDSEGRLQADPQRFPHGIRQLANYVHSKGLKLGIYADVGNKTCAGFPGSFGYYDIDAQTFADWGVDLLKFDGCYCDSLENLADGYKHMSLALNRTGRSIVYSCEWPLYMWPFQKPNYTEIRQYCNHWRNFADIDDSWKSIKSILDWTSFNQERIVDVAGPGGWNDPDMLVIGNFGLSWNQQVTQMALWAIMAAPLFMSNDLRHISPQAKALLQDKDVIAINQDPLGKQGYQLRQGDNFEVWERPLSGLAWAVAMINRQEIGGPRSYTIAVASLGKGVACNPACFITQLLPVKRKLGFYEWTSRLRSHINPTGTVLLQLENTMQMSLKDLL
A number is an active result; - = inactive; ? = inconclusive; . = not tested or not shown; [ ] = dose if it differs, or a comment. Unless noted, calls come from the whole dose curve; as a rule, active = well fitted curve in the direction sought with a large enough effect; inconclusive = small, poorly fitted or top-dose-only effect, or another doubt; inactive = no such curve, though single readings can be large; an effect the other way counts as inactive or inconclusive.

SMILES | aGal spleen mod | 12-hLO inh | ALDH1A1 block | PNC assembly inh | HPGD block | GLA inh pH 4.5
CCN(CC)S(=O)(=O)c1cc(C(=O)Nc2ccccc2[N+](=O)[O-])ccc1Cl | - | - | - | - | - | -
CNc1nc(C)nc(N/N=C/c2ccccc2)n1 | - | . | 12.6µM | . | . | -
CCc1ccc(C(=O)NN(C(=O)c2ccc(CC)cc2)C(C)(C)C)cc1 | - | - | - | - | 25.1µM | -
O=C1CCCc2c1sc1nc3n(c(=O)c21)CCCCC3 | - | - | ? | - | - | -
CCCCn1c(CNC(=O)CCC)nc2ccccc21 | - | - | - | - | ? | -
CCS(=O)(=O)C1=NN2C(=N)/C(=C\c3ccc(SCc4ccco4)o3)C(=O)N=C2S1 | - | . | 1.8µM | . | . | -
Cc1cc(C)c2c(SCc3ccc(Cl)cc3Cl)nc(N)nc2n1 | . | -[11.4 µM] | -[13.5 µM] | . | - | .
COc1ccc(NC(=O)CC2C(=O)N(C)C(=S)N2Cc2ccc3c(c2)OCO3)cc1 (stereo not drawn) | - | - | ? | - | - | -
CCCC(OC(=O)CN1C(=O)COc2ccccc21)C(=O)NC1CCCC1 (stereo not drawn) | - | - | - | - | 28µM | -
CCOc1ccc(N2C(=O)c3cccnc3C2Nc2ccc(Cl)cc2)cc1 (stereo not drawn) | - | - | - | - | - | -
COCCCCCCCCCCCC(=O)O | - | - | - | . | - | -
COC(=O)[C@@H]1C[C@@H]2CC[C@@H](O)C[C@@H]2N1CC1CCCCC1 | - | - | ? | . | - | -
CCOC(=S)SCC(=O)N1CCc2cc(OC)ccc2C1C1C(=O)CCCC1=O (stereo not drawn) | - | - | - | -99 | - | -
CCc1ccc(/C=C/C(=O)c2cc(Br)ccc(=O)c2O)cc1 | - | ? | ? | - | 15.8µM | -
Cc1c(N2C(=O)c3cccc4cccc(c34)C2=O)cnn1C | - | . | . | . | . | -
COc1ccc(CNn2c(-c3ccccc3F)nc3ccccc3c2=O)cc1OC | - | . | - | . | . | -
COc1cc(/C=C2\SC(=O)N(CCN)C2=O)ccc1OS(=O)(=O)c1cc(C)ccc1C | - | . | - | . | . | -
CCCOc1ccc(N2C(=O)CC(N(O)c3ccccc3)C2=O)cc1 (stereo not drawn) | - | - | ? | -89 | - | -
Cc1ccc(C)n1-n1cnc2sc(-c3ccccc3)cc2c1=O | - | - | ? | - | 28µM | -
CCOC(=O)c1c(NC(=O)c2cccs2)sc(CC)c1-c1cccs1 | - | - | ? | ? | ? | -
COCCNC(=O)CN(CCc1ccccc1)S(=O)(=O)c1ccc(OC)cc1 | - | - | ? | - | - | -
Cc1ccc(S(=O)(=O)/N=c2\ccc(Cl)cn2C(F)F)cc1 | - | . | - | . | . | -
Nc1cc(Cl)ccc1Oc1ccccc1 | - | - | - | - | - | -
CC(=O)OCC1=C(C(=O)O)N2C(=O)[C@@H](NC(=O)CSc3ccncc3)[C@@H]2SC1 | - | - | - | . | - | -
CCOc1ccc(C(=O)c2cc([N+](=O)[O-])ccc2N2CCOCC2)cc1 | - | - | - | ? | - | -
SMILES | aGal spleen mod | 12-hLO inh | ALDH1A1 block | PNC assembly inh | HPGD block | GLA inh pH 4.5
COc1cc(/C=C(/C#N)c2nc3ccccc3[nH]2)ccc1OCC(=O)Nc1ccccc1C(C)C | - | - | ? | -86 | ? | -
NNC(=O)c1[nH]c2ccc(Br)cc2c1-c1ccccc1 | - | . | 0.159µM | . | . | -
Cc1cc(C)c2cc(C)c(SCC(=O)NCc3ccco3)nc2c1 | - | . | 14µM | . | . | -
Cc1csc2nc(CSc3nc4ccccc4o3)c(Br)n12 | - | - | 22µM | - | 14µM | -
CCn1nc(C)cc1C(=O)n1nc(C)c(Sc2ncccn2)c1C | - | . | - | . | . | -
O=C(O)[C@H](Cc1c[nH]c2ccccc12)N1C(=O)C2=CCCC=C2C1=O | - | . | . | . | . | .
CCN1CCN(CCCOc2ccc(Cl)cc2Br)CC1 | - | . | 13µM | . | . | -
O=C1S/C(=C\C=C\c2ccco2)C(=O)N1c1ccc(O)cc1 | - | ? | 17.8µM | - | - | -
COC(=O)C1=C(O)/C(=C\c2ccc(CNS(=O)(=O)c3ccc(Cl)cc3)o2)N=C1C | - | ? | - | - | - | -
Cc1cc(C)cc(NC(=O)CCNS(=O)(=O)c2ccc3c(c2)oc(=O)n3C)c1 | - | - | - | -100 | - | -
Cc1ccc2nc3c(cc(C#N)c(=O)n3CCN3CCOCC3)c(=O)n2c1 | ? | - | ? | -122 | . | -
Cc1cccc(CNc2ccnc(-c3ccc(C(=O)N(C)C)cc3)n2)c1 | - | - | ? | . | 8.9µM | -
CCc1c(O)nc(SCC(=O)Nc2ccc(C)cc2)n(C2CCCCC2)c1=O | - | - | 20µM | - | - | -
CC1CCN(C(=O)C2CCN(S(=O)(=O)c3cccnc3)CC2)CC1 | - | - | - | - | - | -
Cc1ccc(/C=C/C(=O)N2CCN(S(=O)(=O)c3ccc(C)c(C)c3)CC2)o1 | - | - | 3.55µM | ? | 22.4µM | -
Cc1cc(C)c(-n2c(C)cc(/C=C3/NC(=O)NC3=O)c2C)c(C)c1 | - | - | 14µM | - | - | -
O=C(N/N=C/c1ccc(F)cc1)c1sccc1OCc1ccc(F)cc1 | - | - | - | - | - | -
O=C(c1ccco1)N(Cc1ccccc1)c1cccc([N+](=O)[O-])c1 | - | . | 20µM | . | . | -
CO/N=C/C1CCN(c2ncc(C(F)(F)F)cc2Cl)C1=O (stereo not drawn) | - | . | 32µM | . | . | -
Cc1ccc(C(CC(=O)NCCCN(C)C)c2ccc(OC(C)C)cc2)cc1 (stereo not drawn) | - | . | . | . | . | -
CCCC(=O)Nc1ccc(C(=O)NNC(=O)c2ccccc2Br)cc1 | - | - | ? | - | 28µM | -
CCOC(=O)c1c(NC(=O)C2CCCO2)sc(C(=O)OC(C)(C)C)c1C (stereo not drawn) | - | - | 14µM | - | ? | -
CC1(C)O[C@H]2OC([C@H](O)CON3C(=O)c4ccccc4C3=O)[C@H](O)[C@H]2O1 (stereo partly drawn) | - | - | - | - | 15.8µM | -
OCc1cc2c(cn1)[nH]c1ccccc12 | - | . | ? | . | . | .
COc1ccc(OC(=O)NCCc2ccccc2)cc1 | - | . | . | . | . | -
SMILES | aGal spleen mod | 12-hLO inh | ALDH1A1 block | PNC assembly inh | HPGD block | GLA inh pH 4.5
COc1ccc(CC(=S)N2CCOCC2)cc1OC | - | - | - | - | - | -
COc1ccc(CCNc2c3ccccc3nc3ccccc23)cc1OC | ? | . | . | . | . | -
Cc1ccc(C(=O)Nc2sc3c(c2C(=O)O)CCCCC3)o1 | - | - | 18.9µM | ? | 14.1µM | -
O=Cc1ccc(N2CCCC2)o1 | - | . | - | . | . | -[21.1 µM]
O=c1c(Cc2c(F)cccc2Cl)c(O)ccn1CC1CCCO1 (stereo not drawn) | - | . | - | . | . | -
COc1cccc(Nc2ncc3nc(-c4ccc(F)cc4)c(=O)n(C[C@H]4CCCO4)c3n2)c1 | - | - | - | . | - | .

Assay outcomes: PubChem, National Center for Advancing Translational Sciences (NCATS)
